The results in this text go back to PubChem BioAssay (NCI).

Among the test systems are HCT-15 colon; HT29 colon; SNB-75 CNS; SNB-19 CNS; U251 CNS; PC-3 prostate; SK-MEL-5 melanoma; UACC-62 melanoma; LOX IMVI melanoma; SK-MEL-28 melanoma; EKVX NSCLC; SN12C renal; UO-31 renal; TK-10 renal; CAKI-1 renal; A498 renal; CCRF-CEM leukemia; MOLT-4 leukemia; SK-MEL-2 melanoma; ACHN renal.
Holding throughout (assay): NCI-60 one-dose screen, 48 h (100 = growth as untreated, 0 = no growth, -100 = all killed)
What all share (details): 10 µM unless noted

About 83,000 compounds went through this panel and 20% of them were active in at least one assay; those are over-represented in the sample as a whole.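 A percent growth of 40 corresponds to 60% growth inhibition; 0 means no net growth; -100 means all cells died. Active threshold: below 10.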 A number with no mark means an inactive call. Calls of active or inactive are those of the source.

For `COc1ccc(Cn2cc(C(=O)N=Nc3c(O)[nH]c4c(Cl)cccc34)nn2)cc1`, the growth was 107% with HCT-15 colon; 97% with HT29 colon; 82.1% in the assay with SNB-75 CNS; 93.6% in the assay with SNB-19 CNS; 102% with U251 CNS; 96.7% in the assay with PC-3 prostate. Further, the growth in the assay on SK-MEL-5 melanoma was 101%; with UACC-62 melanoma, 102%; in the assay on LOX IMVI melanoma, 93.7%; in the assay on SK-MEL-28 melanoma, 115%; in the assay with EKVX NSCLC it was 102%; with SN12C renal, 95.8%. Further, the growth in the assay with UO-31 renal is 93.5%; in the assay with TK-10 renal, 106%; in the assay with CAKI-1 renal, 94.4%; with A498 renal, 93.8%; with CCRF-CEM leukemia, 106%; with MOLT-4 leukemia, 84.8%.
As to `CCNC(=O)Oc1ccc(/C(=C(/C)Cc2ccc(OC)cc2)c2ccc(OCCN3CCCCCC3)cc2)cc1`, the growth with HCT-15 colon was 18.7%; with HT29 colon, 2.15% (active); with SNB-75 CNS, 77.4%; with SNB-19 CNS it was 82.7%; with U251 CNS, 45.1%; with PC-3 prostate, 63.8%. Moreover, the growth is 66.2% in the assay with SK-MEL-5 melanoma; -22% (active) in the assay with LOX IMVI melanoma; 75.3% in the assay with SK-MEL-28 melanoma; 87% with SK-MEL-2 melanoma; 71.3% in the assay on EKVX NSCLC; 69.2% in the assay with SN12C renal. Moreover, the growth is 52.9% with UO-31 renal; 84.2% in the assay with TK-10 renal; 94.2% in the assay on ACHN renal; 82.5% in the assay with CAKI-1 renal; 70.5% in the assay on A498 renal; 41.6% in the assay with CCRF-CEM leukemia. Also, the growth with MOLT-4 leukemia was 35.2%.
For `O=C1CCC(C(=O)NN(c2ccccc2)c2ccccc2)N1` (configuration not stated), the growth with HCT-15 colon is 103%; in the assay with HT29 colon, 111%; in the assay on SNB-75 CNS, 89.2%; in the assay on SNB-19 CNS, 100%; with U251 CNS, 103%; in the assay on PC-3 prostate, 14.3%. Besides, the growth is 106% with SK-MEL-5 melanoma; 94.4% in the assay on UACC-62 melanoma; 95% in the assay on LOX IMVI melanoma; 109% in the assay with SK-MEL-28 melanoma; 102% in the assay with EKVX NSCLC; 97.8% in the assay with SN12C renal. The growth was 85.5% in the assay with UO-31 renal; 82.8% in the assay with TK-10 renal; 78% in the assay with CAKI-1 renal; 103% with A498 renal; 22% with CCRF-CEM leukemia; 50% in the assay on MOLT-4 leukemia.
Regarding `COc1cccc(/C=C/C(=O)c2cc3c(N)c(C(=O)Nc4ccccc4C)sc3nc2C)c1`, the growth with HCT-15 colon is 8.29% (active); in the assay with HT29 colon, -5.29% (active); in the assay with SNB-75 CNS, 12.8%; in the assay with SNB-19 CNS, 11.4%; with U251 CNS, 7.49% (active); in the assay with PC-3 prostate it was 45.3%. Also, the growth is 52.4% in the assay on SK-MEL-5 melanoma; 33.6% with UACC-62 melanoma; -65.9% (active) with LOX IMVI melanoma; 70.9% in the assay with SK-MEL-28 melanoma; 91.7% in the assay with EKVX NSCLC; 13.9% in the assay on SN12C renal. For the same molecule, the growth is 38.5% in the assay with UO-31 renal; 74.1% in the assay on TK-10 renal; 32.2% in the assay with CAKI-1 renal; 75.7% in the assay on A498 renal; 9.22% (active) with CCRF-CEM leukemia.
Turning to `Nc1nc(C(=O)N/N=C/c2ccc(N3CCOCC3)cc2)nn1-c1ccc(S(N)(=O)=O)cc1`, the growth in the assay on HCT-15 colon was 108%; with HT29 colon, 106%; in the assay on SNB-75 CNS, 83%; in the assay with SNB-19 CNS it was 102%; in the assay on U251 CNS, 98.3%; in the assay on PC-3 prostate, 101%. Besides, the growth in the assay on SK-MEL-5 melanoma was 102%; in the assay on UACC-62 melanoma, 102%; in the assay with LOX IMVI melanoma, 97.4%; in the assay on SK-MEL-28 melanoma, 117%; in the assay with EKVX NSCLC it was 101%; in the assay with SN12C renal, 103%. For the same molecule, the growth was 85.4% with UO-31 renal; 94.4% with TK-10 renal; 109% with ACHN renal; 89.8% with CAKI-1 renal; 107% in the assay with A498 renal; 112% in the assay with CCRF-CEM leukemia. Also, in the assay on MOLT-4 leukemia, the growth is 123%.
For `C=C(c1ccc(C(=O)O)cn1)c1cc2c(cc1C)C(C)(C)CCC2(C)C`, the growth in the assay with HCT-15 colon is 85.8%; in the assay with HT29 colon, 93.8%; with SNB-75 CNS, 94%; in the assay on SNB-19 CNS, 99.7%; with U251 CNS, 75.6%; in the assay with PC-3 prostate, 71.1%. Also, the growth with SK-MEL-5 melanoma is 70.8%; in the assay on UACC-62 melanoma, 94.3%; in the assay on LOX IMVI melanoma it was 87.3%; in the assay with SK-MEL-28 melanoma it was 96.8%; with EKVX NSCLC, 83.9%; with SN12C renal, 95.7%. Besides, the growth is 81.5% with UO-31 renal; 131% in the assay with TK-10 renal; 91.8% in the assay with ACHN renal; 87.9% with CAKI-1 renal; 80% in the assay with A498 renal; 83.5% in the assay on CCRF-CEM leukemia. Further, the growth in the assay with MOLT-4 leukemia is 95.7%.
For `CC(C)c1ccc(C(=O)Nc2sc3cc(O)ccc3c2C#N)cc1`, the growth in the assay with HCT-15 colon was 18.9%; in the assay with HT29 colon, 57.8%; in the assay with SNB-75 CNS it was 22.6%; in the assay on SNB-19 CNS, 36%; in the assay with U251 CNS it was 29.2%; with PC-3 prostate, 58.6%. Besides, the growth was 22.3% in the assay with SK-MEL-5 melanoma; 25.4% in the assay with LOX IMVI melanoma; 52.4% in the assay with SK-MEL-28 melanoma; 47.6% in the assay on SK-MEL-2 melanoma; 52.9% with EKVX NSCLC; 34.2% in the assay with SN12C renal. Also, the growth in the assay with UO-31 renal was 25.1%; in the assay on TK-10 renal, 63.4%; with ACHN renal, 47.3%; in the assay with CAKI-1 renal, 39.6%; with A498 renal, -0.765% (active); in the assay on CCRF-CEM leukemia, 12.3%. The growth in the assay on MOLT-4 leukemia is 18.3%.
Turning to `CCOc1ccc(NC(=O)c2cc(OC)c(OC)c(OC)c2)cc1`, the growth with HCT-15 colon is 31.8%; in the assay on HT29 colon it was 11.5%; in the assay on SNB-75 CNS, 30.5%; with SNB-19 CNS, 49.6%; with U251 CNS it was 30.1%; with PC-3 prostate it was 29.9%. Further, the growth in the assay on SK-MEL-5 melanoma was 28.7%; with LOX IMVI melanoma, 35.5%; in the assay on SK-MEL-28 melanoma it was 66.4%; with SK-MEL-2 melanoma, 16.1%; in the assay with EKVX NSCLC it was 54.1%; in the assay on SN12C renal, 56%. Further, the growth in the assay on UO-31 renal is 52%; in the assay on TK-10 renal, 60.3%; in the assay with ACHN renal, 55.9%; in the assay with CAKI-1 renal, 39.8%; with A498 renal it was -0.366% (active); with CCRF-CEM leukemia, 27.9%. Also, the growth in the assay on MOLT-4 leukemia was 31.6%.
As to `CCN(CC)CCOc1nc2c3ccc(Cl)cc3nn2c2ccccc12`, the growth was 4.7% (active) in the assay with HCT-15 colon; 15.2% in the assay on HT29 colon; 33.5% in the assay on SNB-75 CNS; 24.2% in the assay with SNB-19 CNS; 16.4% with U251 CNS; 34.1% with PC-3 prostate. Further, the growth is 51.3% in the assay on SK-MEL-5 melanoma; -47.2% (active) in the assay on LOX IMVI melanoma; 44.8% in the assay on SK-MEL-28 melanoma; 72.5% in the assay with SK-MEL-2 melanoma; 28.9% in the assay with EKVX NSCLC; 19.9% in the assay on SN12C renal. Also, the growth was -13.2% (active) in the assay on UO-31 renal; 51% in the assay on TK-10 renal; 8.93% (active) with ACHN renal; 16.5% with CAKI-1 renal; -12.2% (active) in the assay with A498 renal; 30.6% with CCRF-CEM leukemia. In addition, in the assay with MOLT-4 leukemia, the growth is 10.9%.
